DT40 TDP1 no CPT: qHTS for Inhibitors of human tyrosyl-DNA phosphodiesterase 1 (TDP1): qHTS in cells in absence of CPT. Potency, µM (titrated, usually from 46.2 µM), inactives show at the top dose activity change, negative = growth inhibition, usual class: inhibitors. hit rate 15% among 420,000. DT40 Tdp1-/- hTDP1 cells, no CPT, ATP luminescence, 48 h; note: % is set by controls: 0 for no effect and ±100 for the full control effect; nearly all actives have a fitted effect of over 55% in size
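Chicken DT40 Tdp1-/- cells complemented with human TDP1, screened without camptothecin (DMSO vehicle only), 400 cells/well. Compounds pin-transferred, cells incubated at 37 °C for at least 48 hr. Growth read as ATP-dependent luminescence (CellTiter-Glo, 30 min at RT).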
HepG2 viability: qHTS for Inhibitors of TGF-b: Cytotox Counterscreen; HepG2 CAGA-GFP viability, ATP luminescence, 18 h; Potency, µM (titrated, usually from 46.1 µM), for inactives: at the highest dose activity change, negative = cytotoxicity, most hits filed as cytotoxic; hit rate 0.76% among 410,000; AID 588856, 2011
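CellTiter-Glo luminescence gave cytotoxicity after 18 hours at 37 degrees C. The cells were HepG2 CAGA-GFP in 1% FBS DMEM, stimulated with 500 pg/mL TGF-beta after compound addition. %Activity was normalised to no-cell wells (complete cell-killing) and DMSO (no toxicity), and curves were fitted and classified.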
HT1080 IDH1KD tx: qHTS for induction of synthetic lethality in tumor cells producing 2HG: qHTS for the HT-1080-IDH1KD cell line | HT-1080 IDH1 knockdown viability, ATP luminescence, 48 h | Potency, µM (series often up to 46.1 µM), for inactives: at the highest dose activity, negative = toxicity, most hits filed as cytotoxic | hit rate 2% among 360,000;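 note: 0% = DMSO wells and -100% = cell-free medium wells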
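IDH1KD HT-1080 cells, 750/well, RPMI + 5% FBS; compound pinned after 2 h settling; 48 h, 37 °C; CellTiter-Glo luminescence; % activity normalised to DMSO and no-cell wells; curves fitted, classed by r2 and efficacy.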
TGFb SMAD3 inh: qHTS for Inhibitors of TGF-b. Potency, µM (top dose mostly 46.1 µM), without a hit: at the top dose activity, negative = inhibition, hits mostly inhibitors. AID 588855, 2011. hit rate 1.2% among 410,000. HepG2 CAGA-GFP TGF-b/SMAD3 reporter, GFP fluorescence, 18 h; TGF-beta stimulated, 500 pg/mL final; note: % is set by controls: 0 for no effect and ±100 for the full control effect; nearly all actives have a fitted effect of over 65% in size
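Read-out: total well GFP (ex488/em500-530) summed from mean per-cell fluorescence. Cells: HEPG2 CAGA-GFP, 1% FBS DMEM, 18 h at 37 degrees C with 500 pg/mL final TGF-beta. Unstimulated wells served as the full-inhibition control; stimulated DMSO wells = 0%.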
DT40 TDP1 CPT: qHTS for Inhibitors of human tyrosyl-DNA phosphodiesterase 1 (TDP1): qHTS in cells in presence of CPT. chicken DT40 Tdp1-/-;hTDP1 cells + 20 nM CPT, ATP luminescence, 48 h. Potency, µM (doses to about 46.2 µM), for the others: at the highest dose activity change, negative = growth inhibition, most hits filed as inhibitors. hit rate 12% among 420,000; note: % is set by controls: 0 for no effect and ±100 for the full control effect; nearly all actives have a fitted effect of over 55% in size
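Chicken DT40 Tdp1-/- cells stably complemented with human TDP1 were seeded at 400 cells/well in medium containing 20 nM camptothecin, exposed to pin-transferred compounds, and grown at 37 °C for at least 48 hr. Viability was read as ATP luminescence.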
HT1080NT lethal: qHTS for induction of synthetic lethality in tumor cells producing 2HG: qHTS for the HT-1080-NT fibrosarcoma cell line; Potency, µM (series often up to 46.1 µM), inactives show at the top dose activity, negative = less viability, usual class: cytotoxic; HT-1080-NT fibrosarcoma viability, CellTiter-Glo ATP luminescence, 48 h; hit rate 1.6% among 360,000;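 note: NT is the 2HG producing partner of a matched IDH1 knockdown line; 0% = DMSO-treated cells and -100% = media-only wells without cells; nearly all actives have a fitted effect of over 55% in size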
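HT-1080-NT; 750 cells/well; 5% FBS RPMI; 48 h compound, 37 degrees C; CellTiter-Glo luminescence; curve fitting and curve-class assignment.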
* marks the source's active call; other numbers are inactive results; [ ] = another dose, or the depositor's remark. Sampled rows, rich in hits. Any-hit rate of the full collection: about 17%. Calls come from the whole dose curve; as a rule, active = well fitted curve in the direction sought with a large enough effect; inconclusive = small, poorly fitted or top-dose-only effect, or another doubt; inactive = no such curve, though single readings can be large; an effect the other way counts as inactive or inconclusive. Potency is the fitted concentration of half-maximal effect.

Screening CN(C)c1ccc(NC(=O)CN2C(=O)CC(c3ccccc3)=Nc3ccccc32)cc1 returned DT40 TDP1 no CPT -21%, HepG2 viability -19%, HT1080 IDH1KD tx 1%, TGFb SMAD3 inh -1%, DT40 TDP1 CPT 2% and HT1080NT lethal -2%.
For CCCCn1c(SCCN2CCCCC2)nc2c1c(=O)n(C)c(=O)n2C the results were DT40 TDP1 no CPT -28%, HepG2 viability 1%, HT1080 IDH1KD tx 3%, TGFb SMAD3 inh 11%, DT40 TDP1 CPT -30% and HT1080NT lethal -3%.
Screening O=C(NCCc1ccc(Cl)cc1)c1ccc2c(c1)N(Cc1cccc(Cl)c1)C(=O)c1ccccc1S2(=O)=O returned DT40 TDP1 no CPT 7.3µM*, HepG2 viability -7%, TGFb SMAD3 inh 5% and DT40 TDP1 CPT inconclusive.
For COc1ccccc1NC(=S)N(Cc1ccc(C)cc1)Cc1ccccn1 the results were DT40 TDP1 no CPT -22%, HepG2 viability -17%, HT1080 IDH1KD tx -1%, TGFb SMAD3 inh -5%, DT40 TDP1 CPT inconclusive and HT1080NT lethal 1%.
For CCOC(=O)C1=NN(C(=O)c2ccccc2)C(O)(c2ccc(C)cc2)C1 (stereo not drawn) the results were DT40 TDP1 no CPT 26µM*, HepG2 viability 0%, HT1080 IDH1KD tx 12%, TGFb SMAD3 inh -17%, DT40 TDP1 CPT inconclusive and HT1080NT lethal -4%.
`O=C(CSc1ccc([N+](=O)[O-])cc1)Nc1ccccc1N1CCOCC1` gave DT40 TDP1 no CPT 21µM*, HepG2 viability -15%, HT1080 IDH1KD tx -1%, TGFb SMAD3 inh -1%, DT40 TDP1 CPT inconclusive and HT1080NT lethal -8%[9.24 µM].
`Cc1ccc(C(=O)C=CC=Cc2ccccc2)cc1` gave DT40 TDP1 no CPT inconclusive, HepG2 viability -4%, HT1080 IDH1KD tx -7%, TGFb SMAD3 inh -8%, DT40 TDP1 CPT inconclusive and HT1080NT lethal 0%.
`COC(=O)N/N=C/c1ccc(-c2cccc(Cl)c2)o1` gave DT40 TDP1 no CPT inconclusive, HepG2 viability 2%, HT1080 IDH1KD tx 1%, TGFb SMAD3 inh 16%, DT40 TDP1 CPT 3% and HT1080NT lethal 6%.
Screening CC1c2cc3c(cc2CCN1C(=O)c1ccc(Br)cc1)OCCCO3 (stereo not drawn) returned DT40 TDP1 no CPT 7.3µM*, HepG2 viability -63%, HT1080 IDH1KD tx inconclusive, TGFb SMAD3 inh inconclusive, DT40 TDP1 CPT 16µM* and HT1080NT lethal inconclusive.
Screening COC(=O)[C@H](C(C)C)N(Cc1ccccc1)S(=O)(=O)CCNC1CCCC1 returned DT40 TDP1 no CPT inconclusive, HepG2 viability -30%, HT1080 IDH1KD tx -7%, TGFb SMAD3 inh inconclusive, DT40 TDP1 CPT 26µM* and HT1080NT lethal -1%.
For NC(c1csc(Nc2ccc(C(F)(F)F)cn2)n1)C1CCCCC1 (stereo not drawn) the results were DT40 TDP1 no CPT 21µM*, HepG2 viability -87%, HT1080 IDH1KD tx 18µM*, TGFb SMAD3 inh inconclusive, DT40 TDP1 CPT 23µM* and HT1080NT lethal inconclusive.
For CCC(C)NC(=O)c1sc2nc3n(c(=O)c2c1C)CCC3 (stereo not drawn) the results were DT40 TDP1 no CPT -8%, HepG2 viability -5%, TGFb SMAD3 inh inconclusive and DT40 TDP1 CPT 1%.
Screening C=CCCC(=O)Nc1nc(C)c(-c2csc(Nc3cc(OC)ccc3OC)n2)s1 returned DT40 TDP1 no CPT 2.6µM*, HepG2 viability 0%, HT1080 IDH1KD tx 7.3µM*, TGFb SMAD3 inh inconclusive, DT40 TDP1 CPT 2.6µM* and HT1080NT lethal 7.3µM*.
COc1cccc(C(=O)Nc2ccc(Cl)c(-c3nc4ccccc4[nH]3)c2)c1 was read as DT40 TDP1 no CPT 6.5µM*, HepG2 viability -6%, TGFb SMAD3 inh inconclusive and DT40 TDP1 CPT inconclusive.
`Cc1nc2ccc([N+](=O)[O-])cc2c(=O)n1Cc1ccc([N+](=O)[O-])cc1` gave DT40 TDP1 no CPT inconclusive, HepG2 viability -3%, HT1080 IDH1KD tx -7%, TGFb SMAD3 inh -5%, DT40 TDP1 CPT inconclusive and HT1080NT lethal -6%.
`COc1ccc(NC(=O)c2csc3c2CCCCC3)cc1` gave DT40 TDP1 no CPT inconclusive, HepG2 viability 3% and DT40 TDP1 CPT inconclusive.
Screening CN(CC(=O)Nc1ccccc1Cl)C(=O)c1ccc(N2CCCCCC2)c([N+](=O)[O-])c1 returned DT40 TDP1 no CPT 18µM*, HepG2 viability -19%, HT1080 IDH1KD tx 0%, TGFb SMAD3 inh inconclusive, DT40 TDP1 CPT 23µM* and HT1080NT lethal -5%[9.24 µM].
Screening COc1ccc(S(=O)(=O)NCc2ccc3c(c2)CCN3C(=O)c2ccc(C)cc2)cc1Cl returned DT40 TDP1 no CPT 16µM*, HepG2 viability -28%, TGFb SMAD3 inh -9% and DT40 TDP1 CPT 21µM*.
`CC(=O)c1c(N2CCOCC2)nc2ccc(Cl)cc2c1-c1ccccc1` gave DT40 TDP1 no CPT -27%, HepG2 viability -2%, HT1080 IDH1KD tx -10%, TGFb SMAD3 inh inconclusive, DT40 TDP1 CPT -18% and HT1080NT lethal -2%.
For Cn1nc(C(=O)NCc2ccccc2)c2ccccc2c1=O the results were DT40 TDP1 no CPT -19%, HepG2 viability -19%, HT1080 IDH1KD tx 1%, TGFb SMAD3 inh -12%, DT40 TDP1 CPT -14% and HT1080NT lethal 2%.
For CCn1c(SC)nnc1-c1sc2cc(Cl)ccc2c1Cl the results were DT40 TDP1 no CPT inconclusive, HepG2 viability -2%, HT1080 IDH1KD tx -29%, TGFb SMAD3 inh -29%, DT40 TDP1 CPT 16µM* and HT1080NT lethal -17%.
Screening COc1cc(NC(=O)CSc2ccc3c(c2)OCCO3)cc(OC)c1OC returned DT40 TDP1 no CPT 21µM*, HepG2 viability 6%, HT1080 IDH1KD tx -6%, TGFb SMAD3 inh -3%, DT40 TDP1 CPT 21µM* and HT1080NT lethal -5%.
For Cn1cc(CN2CCC(CO)(CCCc3ccccc3)CC2)c(-c2ccccc2)n1 the results were DT40 TDP1 no CPT inconclusive, HepG2 viability -23%, HT1080 IDH1KD tx 3%, TGFb SMAD3 inh -10%, DT40 TDP1 CPT 16µM* and HT1080NT lethal -29%.
CCN1/C(=C/c2cc[n+](CCCS(=O)(=O)[O-])c3ccccc23)Sc2ccccc21 was read as DT40 TDP1 no CPT 0%, HepG2 viability -3%, HT1080 IDH1KD tx 0%, TGFb SMAD3 inh 29%, DT40 TDP1 CPT 24% and HT1080NT lethal 2%.
For O=c1c2ccccc2oc2cc(C#Cc3ccccn3)ccc12 the results were DT40 TDP1 no CPT -1%, HepG2 viability -1%, HT1080 IDH1KD tx 15%, TGFb SMAD3 inh inconclusive, DT40 TDP1 CPT -2% and HT1080NT lethal 23%.

Source: PubChem BioAssay
